Assay [1] concerns the target Albumin (Bos taurus) (UniProt P02769). The experiment in a line: compounds binding labelled BSA control protein – biochemical, small-molecule microarray, Alexa647 label, 635/667 nm fluorescence, artefact control for SMM control protein annotation, profiling panel (AID 1118).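 Further: score merges 667 nm emission intensity and signal-to-noise per printed compound spot.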 The settings on record: BSA-A647 binding, fluorescence 635 nm, higher = more signal.
Assay [2] is described as follows: probe aXIP binding to arrayed compounds – biochemical, NeuroSMM set, 635/667 nm fluorescence, primary screen (AID 1119).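 Further: probe is the protein aXip251-270 applied at 1 µg/mL to compound-printed slides; binding of probe to printed compounds measured as 667 nm fluorescence plus signal to noise.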 The settings on record: small-molecule microarray, higher = more signal, called active from +8 up or from −8 down.
Assay [3] can be described thus: probe aNOTCH3 binding on compound microarray – biochemical, small-molecule microarray, 635/667 nm fluorescence, primary screen (AID 1120).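 Further: probe is a biotin-tagged antibody raised against NOTCH3 rather than NOTCH3 protein; score merges spot fluorescence near 667 nm with spot signal to noise.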 The settings on record: higher = more signal.
The nature of assay [4]: probe aNOTCH2 binding on compound microarray – biochemical, small-molecule microarray, 635/667 nm fluorescence, primary screen (AID 1121).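 Further: score merges feature fluorescence read at 667 nm with its signal to noise.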 As to conditions: higher = more signal.
The target of assay [5] is Carbonic anhydrase 2 (Homo sapiens) (UniProt P00918). The experiment in a line: compounds binding carbonic anhydrase 2 – biochemical, small-molecule microarray, Alexa647-labelled CAII, profiling panel (AID 1122). As to conditions: CAII-A647 binding fluorescence, higher = more signal.
Assay [6] in a line: COS7 lysate on small-molecule microarray, probe aHis, 635 nm (AID 1123).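 Further: z-score combines 667nm fluorescence intensity with signal-to-noise per printed compound spot.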 As to conditions: COS7 cell lysate, fluorescence, higher = more signal.
Assay [7] can be described thus: probe aLAP1 signal on lysate-treated microarray – cell lysate, small-molecule microarray, COS7 lysate, primary screen (AID 1124).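 Further: lysate comes from COS7 cells expressing LAP1 and is applied at 0.3 µg/mL; score merges spot fluorescence near 667 nm with signal-to-noise over triplicate slides.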 The settings on record: probe aLAP1, fluorescence, higher = more signal.
Assay [8] deals with Sam68 (KHDRBS1). The experiment in a line: compounds binding KHDRBS1 protein – biochemical, small-molecule microarray, 635 nm fluorescence, primary screen (AID 1125).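 Further: score merges 667 nm channel intensity with signal to noise over triplicate slides.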 As to conditions: higher = more signal.
The subject of assay [9] is Chordin-like protein 2 (CHRDL2). The experiment in a line: compounds binding chordin-like 2 – biochemical, small-molecule microarray, 635 nm fluorescence, primary screen (AID 1126).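 Further: printed compound slides probed with Chrdl2 protein at 4 µg/mL for 1 h at 4 C; score merges 667 nm emission intensity with signal to noise over three replicate slides.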 As to conditions: fluorescence 635 nm, higher = more signal.
Assay [10] has as its target Concanavalin-A (Canavalia ensiformis) (UniProt P02866). The assay can be described thus: compounds binding concanavalin A lectin – biochemical, small-molecule microarray, Alexa647 label, 635 nm, artefact control for SMM control protein annotation, primary screen (AID 1127).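 Further: z combines 667 nm emission intensity with signal-to-noise across three replicate slides.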 The settings on record: ConA-A647 binding fluorescence, higher = more signal.

Activity calls are given as the source filed them.

Sequence of Concanavalin-A (Canavalia ensiformis) (P02866 whole entry, looked up): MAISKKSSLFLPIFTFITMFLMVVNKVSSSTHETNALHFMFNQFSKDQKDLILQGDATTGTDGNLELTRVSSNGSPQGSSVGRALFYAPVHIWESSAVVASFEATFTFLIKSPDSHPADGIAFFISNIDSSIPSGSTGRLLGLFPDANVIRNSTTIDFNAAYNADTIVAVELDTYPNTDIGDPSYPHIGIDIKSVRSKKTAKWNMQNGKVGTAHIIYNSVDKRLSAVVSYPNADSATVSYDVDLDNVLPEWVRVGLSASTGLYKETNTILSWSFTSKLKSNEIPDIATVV
Sequence of Albumin (Bos taurus) (P02769 whole entry, looked up): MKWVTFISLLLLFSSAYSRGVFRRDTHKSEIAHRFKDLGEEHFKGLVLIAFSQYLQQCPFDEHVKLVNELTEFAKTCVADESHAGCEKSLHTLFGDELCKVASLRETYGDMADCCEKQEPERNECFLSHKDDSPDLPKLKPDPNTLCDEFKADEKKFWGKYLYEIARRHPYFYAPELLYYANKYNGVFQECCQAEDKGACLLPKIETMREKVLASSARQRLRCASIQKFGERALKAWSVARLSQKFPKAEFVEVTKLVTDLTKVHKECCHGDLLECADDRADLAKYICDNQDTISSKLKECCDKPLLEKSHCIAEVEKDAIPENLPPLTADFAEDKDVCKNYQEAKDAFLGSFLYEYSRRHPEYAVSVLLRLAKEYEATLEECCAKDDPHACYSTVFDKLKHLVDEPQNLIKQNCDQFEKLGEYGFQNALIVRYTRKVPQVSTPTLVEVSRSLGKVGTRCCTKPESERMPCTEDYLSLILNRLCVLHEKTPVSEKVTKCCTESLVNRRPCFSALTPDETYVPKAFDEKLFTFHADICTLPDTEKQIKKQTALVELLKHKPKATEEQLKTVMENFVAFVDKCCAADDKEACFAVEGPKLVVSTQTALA

For the molecule `C=CC(=C)[C@H]1Oc2ccccc2S(=O)(=O)N2CCC[C@@H]12`, the composite z-score in assay [1] was 0; in assay [3] it was -0.0588; in [4], -0.156; in [5], -0.293; in [6] it was -0.284; in assay [7] it was -0.0098. Further, the composite z-score in [8] is -0.973; in [9] it was 0.634; in [10], -0.285. In [2], the composite Z-score is 0.0556 (inactive).
For `C=C(C(=O)CC[C@@H](OC(=O)c1cccnc1)c1ccccc1OCCO)C(C)C`, the composite z-score in assay [1] was 0.116; in [3] it was 0.0909; in [4], -0.092; in assay [5], 0.638; in assay [6] it was 0.206; in [7], 1.51. In addition, the composite z-score in assay [8] is 0.489; in assay [9] it was 0.411; in [10], -0.67. Moreover, the composite Z-score in assay [2] was 0.59 (inactive).
On to `NC(=O)NCC#Cc1ccc2c(c1)[C@]1(C(=O)N2)[C@H](C(=O)Nc2nc3ccccc3s2)[C@H]2C(=O)O[C@H](c3ccccc3)[C@H](c3ccccc3)N2[C@@H]1c1ccccc1OCCO`, for which the composite z-score was 0.46 in [1]; 1.1 in [3]; 0.0196 in assay [4]; 0.39 in assay [5]; 2.83 in [6]; 1.14 in assay [7]. Besides, the composite z-score in [8] turned out to be 1.18; in [9] it was 0.277; in [10], 1.08. In [2], the composite Z-score is 1.24 (inactive).
With `COCCOC(=O)N1C(=O)[C@@]2(c3ccccc31)[C@H](c1ccccc1OCCO)N1[C@H](c3ccccc3)[C@H](c3ccccc3)OC(=O)[C@H]1[C@@H]2C(=O)N1CCN(c2ncccn2)CC1`, the composite z-score in assay [1] is 0.493; in [3], -0.0345; in [4], -0.0756; in assay [5], 0.521; in [6] it was 1.59; in assay [7], 0.218. Further, the composite z-score in assay [8] is 1.29; in [9] it was 0.0792; in [10] it was 1.11. Besides, in assay [2], the composite Z-score was 1.6 (inactive).
Take `CN(C)CCCCCCNC(=O)[C@H]1C[C@H]2C(=O)N[C@@H](CCCCN)C(=O)N2[C@H]1c1cccc(OCCO)c1`: the composite z-score in assay [1] stood at 0.733; in [3] it was 1.95; in [4] it was 0.986; in assay [5], 0.773; in assay [6], 4.1; in assay [7], 0.952. For the same molecule, the values for the composite z-score in assay [8], in assay [9] and in assay [10] were 1.33, 1.46 and 1.25, respectively. Besides, the composite Z-score in assay [2] is 5.67 (inactive).
With `COc1ccc(C(=O)Nc2ccc(CN3C(=O)[C@]4(O[C@H](CCO)[C@@H]([Si](C)(C)c5ccc(OC)cc5)[C@@H]4C)c4ccccc43)cc2)cc1`, the composite z-score in [1] was 0.357; in [3] it was 0.149; in [4] it was -0.0891; in [5], 0.283; in [6], 0.417; in assay [7], -0.337. Besides, the results for the composite z-score in assay [8], in [9] and in [10] were 1.22, 0.531 and 1.09, respectively. Besides, the composite Z-score in assay [2] is 0.377 (inactive).
With `CC(CO)N1C(=O)[C@@H]2C3C(=O)OCCC/C=C\[C@H]3OC23C=CCN(C(C)(C)C)C(=O)[C@@H]13` (stereo not given in full), the composite z-score in [1] was -0.757; in assay [3], -0.103; in assay [4], -0.167; in assay [5], 0.872; in assay [6] it was 0.295; in assay [7], 0.198. In addition, the composite z-score in assay [8] was -0.0677; in assay [9] it was -0.184; in assay [10], 0.0099. Also, the composite Z-score in assay [2] is -0.483 (inactive).
As to `CC(C)NC(=O)[C@@]1(C)c2ccccc2C(=O)N(Cc2cc(C(F)(F)F)cc(C(F)(F)F)c2)[C@H]1c1ccc(CO)cc1`, the composite z-score in [1] was -0.47; in [3], -0.165; in assay [4], -0.123; in assay [5] it was 0.689; in assay [6], 2.07; in [7] it was -0.208. Besides, the values for the composite z-score in assay [8], in assay [9] and in assay [10] were 0.784, -1.39 and 0.0957, respectively. In assay [2], the composite Z-score was -0.0197 (inactive).
On to `O=C1O[C@H](c2ccccc2)[C@H](c2ccccc2)N2[C@H]1[C@@H](C(=O)N1CCCCCCC1)[C@]1(C(=O)Nc3ccc(C#CC4=CCCCC4)cc31)[C@H]2c1ccc(OCCO)cc1`, for which the composite z-score is 0.833 in assay [1]; 2.11 in assay [3]; 1.05 in assay [4]; 0.837 in assay [5]; 3.66 in assay [6]; 1.3 in [7]. The composite z-score was determined as 1.25 in [8], 1.48 in assay [9] and 1.15 in assay [10]. The composite Z-score in assay [2] is 7.2 (inactive).
For the molecule `COC(=O)[C@@]1(Cc2ccccc2)[C@H]2c3cc(C(=O)N4CCCC4)n(Cc4ccc(S(C)(=O)=O)cc4)c3C[C@H]2CN1C(=O)c1ccccc1`, the composite z-score in assay [1] was 1.12; in [3], 0.511; in assay [4], -0.173; in assay [5], 0.902; in assay [6], 1.92; in [7], 0.559. For the same molecule, the composite z-score in assay [8] was 1.29; in assay [9] it was -0.832; in assay [10] it was 0.978. Besides, in assay [2], the composite Z-score was 0.971 (inactive).
As to `COc1ccccc1CN1C(=O)c2ccccc2[C@@]2(Cc3ccccc3N(CC(C)C)C2=O)[C@@H]1c1ccc(CO)cc1`, the composite z-score was -0.119 in [1]; -0.211 in assay [3]; -0.143 in assay [4]; -0.137 in assay [5]; 0.19 in [6]; 0.249 in assay [7]. Further, the composite z-score is 0.253 in [8], -0.238 in assay [9] and 0.277 in assay [10]. Besides, in assay [2], the composite Z-score was 0.188 (inactive).
In the case of `COC(=O)[C@@]1(Cc2ccc(OC)cc2)[C@H]2c3cc(C(=O)N(C)C)n(C)c3C[C@H]2CN1C(=O)c1ccccc1`, the composite z-score worked out at 1.03 in assay [1]; 0.839 in [3]; 0.284 in assay [4]; 0.76 in assay [5]; 3.16 in assay [6]; 0.0675 in assay [7]. Moreover, the results for the composite z-score in assay [8], in assay [9] and in [10] were 1.31, -0.1 and 1.15, respectively. Also, the composite Z-score in [2] is 0.0517 (inactive).
For the molecule `C=C[C@H](CO)NS(=O)(=O)c1ccc(Br)cc1`, the composite z-score in assay [1] is 0.158; in assay [3], 0.234; in assay [4], -0.127; in assay [5], -0.0876; in assay [6] it was 1; in assay [7] it was 0.117. The composite z-score was 0.562 in assay [8], 0.704 in assay [9] and 0.549 in assay [10]. Besides, the composite Z-score in assay [2] was 0.058 (inactive).
Turning to `CC[C@@H]1C=C(C(=O)O)[C@H](c2ccc(Br)cc2)N1S(=O)(=O)c1ccc(C)cc1`, the composite z-score is 0.66 in assay [1]; 0.167 in assay [3]; -0.0649 in [4]; 0.709 in assay [5]; 2.01 in [6]; 0.98 in assay [7]. For the same molecule, the composite z-score in assay [8] was found to be 0.93; in [9] it was 0.173; in assay [10] it was 0.882. Besides, the composite Z-score in [2] was 0.142 (inactive).
Regarding `Cc1nc2cc(Br)ccc2c(=O)o1`, the composite z-score in assay [1] is 0.367; in assay [3] it was -0.013; in [4], -0.124; in [5], 0.633; in [6] it was 0.495; in assay [7], 0.108. The composite z-score in assay [8] was 0.384; in assay [9], 0.126; in assay [10], 0.724. The composite Z-score in [2] was 0.239 (inactive).
